Shown is part of a subset that was picked to be rich in hits.
Pf apPOL inh = Pf-apPOL inhibitors, biochemical, fluorescence | inhibition, % at 10 µM | Plasmodium falciparum apicoplast DNA polymerase (apPOL) | AID 1794808, 2022 | Recombinant Pf-apPOL, molecular beacon fluorescence, 1.5 h | 0.25% of 210,000 active
mHTT-CaM PPI inh = mutant huntingtin-calmodulin interaction inhibitors – biochemical, AlphaScreen, primary screen | P42858 | AlphaScreen His-mHTT/GST-CaM binding, luminescence | inhibition, % at 15 µM | 3.6% of 190,000 active
Hits are given with their value; – = inactive; · = no result shown; ! = a repeat was not active. Rule as the data show it: active = inhibition above about 50%; inactive = the rest.

SMILES | Pf apPOL inh | mHTT-CaM PPI inh
CCOc1ccc(N=c2scc(-c3ccc(C)cc3)n2C)cc1 | – | –
COc1ccccc1CCC(=O)N1CCCN(C2CCN(Cc3ccccc3)C2=O)CC1 (configuration not stated) | – | –
COc1ccc(N(C)C(=O)c2nc(C)n(C3CCN(C)CC3)c2C)cc1 | – | 76
CC(=O)Nc1ccc2nc(NC(=O)c3cccc(C(F)(F)F)c3)sc2c1 | – | –
Cc1cc(NS(=O)(=O)c2ccc(NC(=O)COc3cc(C)c(Cl)c(C)c3)cc2)nc(C)n1 | – | –
COc1ccc2nc(C(=O)NC(C)c3ccccc3)cn2n1 (configuration not stated) | – | –
COc1cc(OC)cc(C(=O)n2nnc3ccccc32)c1 | – | –
Cn1cccc1/C=N/NC(=O)c1cccs1 | · | –
CC1(C)C(C=C(Cl)Cl)C1C(=O)Nc1sc2c(c1C#N)CCC2 (configuration not stated) | – | –
CCCC(=O)Nc1ccc(-c2ccc(NC(=O)CCC)c(C)c2)cc1C | – | –
Cc1nnc(C)c2c(C)n(-c3ccc(N)cc3)c(C)c12 | – | 54.8
CCOc1ccc(C(=O)N2CCC(c3nc(C(=O)N4CCCCC4)c(C)o3)CC2)cc1 | – | –
CCOc1ccccc1N1CCN(C(=O)c2ccc(F)cc2)CC1 | – | –
CC(C)CC(=O)N1CCC(COc2ccccc2C(=O)N2CCOCC2)CC1 | – | –
Cc1ccc(C)c(N2CCN(C(=O)C3CCC3)C(C)C2=O)c1 (configuration not stated) | – | –
COc1ccc2[nH]c3nc4cc(Cl)c(Cl)cc4nc3c2c1 | – | –
CCOc1ccc(/C=C(\C#N)c2nc3ccccc3s2)cc1OC | – | –
COc1cc(C2C(C#N)=C(N)Oc3c2[nH]c(=O)[nH]c3=O)cc(OC)c1OC (configuration not stated) | 97 | –
COc1ccccc1NC(=O)c1ccc(NS(=O)(=O)c2cc(C)ccc2C)cc1 | – | –
Cc1cc(C(=O)Nc2ccc(NC(=O)c3cccc(Cl)c3)cc2)ccc1[N+](=O)[O-] | – | –
CSc1ccc(C2Nc3ccc4ncccc4c3C3=C2C(=O)CCC3)cc1 (configuration not stated) | – | –
CCCCC[C@H](C)N1C[C@@H](COCc2ccccc2)Oc2cc(N3CC[C@H](O)C3)ccc2S1(=O)=O | – | 87.6
Cc1ccc(NC(NC(=O)Nc2ccccc2)C(Cl)(Cl)Cl)cc1 (configuration not stated) | – | 85.0
Cc1ccc(C)c(N2CCN(C(=O)c3ccc4c(c3)N(C)C(=O)C3CCCCN43)CC2)c1 (configuration not stated) | – | 94
Cc1ccc2c(c1)N(S(=O)(=O)c1ccc3[nH]c4c(c3c1)CCCC4)CCO2 | – | –
SMILES | Pf apPOL inh | mHTT-CaM PPI inh
Cc1c(Cl)c(=O)[nH]c2ccccc12 | – | ·
CC(=O)N1CCc2sc(C(=O)NCc3ccc(C)o3)cc2C1 | – | –
Cc1ccccc1-c1nc(C2CCN(C(=O)c3ccc(Br)cc3)CC2)no1 | – | 54
CN=C1S/C(=C/c2ccc(C)o2)C(=O)N1C | · | –
COc1ccc(C2C(C(=O)Nc3ccccc3)=C(C)Nc3nc(-c4ccccc4)nn32)c(OC)c1 (configuration not stated) | – | –
O=C(NC(Nc1ccc(Cl)cc1)C(Cl)(Cl)Cl)c1cccc([N+](=O)[O-])c1 (configuration not stated) | – | 99.0
COc1ccccc1C1SCCN1S(=O)(=O)c1ccc(Cl)c(Cl)c1 (configuration not stated) | – | –
Cc1ccc(CCNC(=O)C2CCN(S(=O)(=O)N(CC(C)C)CC(C)C)CC2)cc1 | – | –
Cc1ccccc1NCN1C(=O)S/C(=C\c2ccc(F)cc2)C1=O | – | –
COc1cc(-c2nc(-c3ccsc3)c(-c3ccccc3)[nH]2)cc(OC)c1O | – | 87
COc1ccc(C2(C)CC(C)(C)N(C(=O)C(F)(F)F)c3ccccc32)cc1 (configuration not stated) | – | –
O=C1C(Nc2cccc(O)c2)=C(N2CCCCC2)C(=O)c2ccccc21 | – | –
COc1ccc(C(=O)NCCc2nc3ccccc3n2Cc2ccccc2F)cc1OC | – | –
O=[N+]([O-])c1ccc(Nc2c[nH]c3ccccc23)cc1 | – | 89.0
COc1ccc(C(=O)Nc2cccc(Cl)c2C)c(OC)c1 | – | –
O=C(/C=C/c1ccccc1)O/N=C1\CCCc2oc3c(c21)CCCC3 | – | –
Cc1ccc(NCN2C(=O)C3CC=C(Cl)CC3C2=O)cc1 (configuration not stated) | – | 64
COc1ccccc1NC(=O)c1c(NCc2cccnc2)sc2c1CCCC2 | – | 71
CC(=O)NC(c1ccc(Cl)cc1)c1ccc2cccnc2c1O (configuration not stated) | – | 100
Cc1ccc(CNc2ccc3[nH]ncc3c2)cc1 | – | 82
Oc1cccc(CNc2ccc(F)c(Cl)c2)c1 | – | –
Cc1cc(=O)[nH]c(-c2cnccn2)n1 | – | 94
O=[N+]([O-])c1cccc(S(=O)(=O)N2CCCC2)c1 | – | –
Cc1ccc(NC(=O)N2CC3CCCN3c3ccccc32)cc1F (configuration not stated) | – | 90
Cn1nc(C(=O)NCc2ccccc2)c2c1CCN(C(=O)c1ccc(Br)o1)C2 | – | –
SMILES | Pf apPOL inh | mHTT-CaM PPI inh
O=C(c1ccc(Br)cc1)c1ccc(N2CCOCC2)c([N+](=O)[O-])c1 | – | –
O=c1[nH]c2ccc(Cl)cc2c(-c2ccccc2)c1N1CCOCC1 | – | ·
Cc1onc(-c2ccc(F)cc2)c1C(=O)O | – | ·
Cc1ccc(O)c(N=Cc2ccc(Cl)c([N+](=O)[O-])c2)c1 | – | –
CCN(CC)CCCC(C)Nc1c2ccc(Cl)cc2nc2ccc(OC)cc12 (configuration not stated) | 62 | ·
C=C1CCN([C@@H](CC(C)C)C(=O)NCc2ccc(Cl)c(Cl)c2)S(=O)(=O)c2ccccc21 | – | 99
CC(C)(C)NC(=O)c1cccc(NS(=O)(=O)c2ccc([N+](=O)[O-])cc2)c1 | – | –
Fc1ccc(CN2CCc3nc(N4CCN(c5ncccn5)CC4)ncc3C2)cc1 | – | 99.9
COc1ccc(OC)c(-c2c(C)c3cc(OC(C)=O)ccc3oc2=O)c1 | – | –
CSc1ccccc1NC(=O)C1(c2ccc(F)cc2)CC1 | – | –
COc1ccc(-c2cc(C(F)(F)F)n3nc(C(=O)O)c(Cl)c3n2)cc1OC | – | 83.0
O=C(O)c1cccc2c1NC(c1ccc(Br)cc1)C1CC=CC21 (configuration not stated) | – | 66.0
COc1cc(/C=C(\C#N)c2[nH]nc(N)c2C#N)ccc1O | – | 54!
CC(C)C(=O)N1CCN(c2nc3c(s2)CC(C(=O)NCCN2CCOCC2)CC3)CC1 (configuration not stated) | – | –
O=C(Nc1ccc2c(c1)OCCO2)N1CCC2(CC1)Nc1cc(F)ccc1-n1cccc12 | – | 68.5
COc1ccc(N2C(C)=NS(=O)(=O)c3cccnc32)cc1F | – | –
COc1ccc(C2CC(c3ccc(Br)cc3)Nc3nnnn32)cc1OC (configuration not stated) | – | –
Cc1sc2cc(C(=O)N3CCN(C)CC3)[nH]c2c1CN1CCOCC1 | – | –
COc1cc(C=CC(=O)c2ccccc2O)cc(OC)c1OC | – | –
Cc1ccccc1OCC(=O)N1CCCC1c1nc(-c2cccc(Cl)c2)no1 (configuration not stated) | – | –
COc1cc(/C=C2/C(=O)N(c3ccc(C(=O)O)cc3)N=C2C)cc(OC)c1OC | – | –
N#Cc1c(N)nc(SCC(=O)c2ccc(O)c(O)c2)c(C#N)c1-c1cccc(Cl)c1 | – | 85

Screens as filed in PubChem BioAssay.
